Assay results from PubChem BioAssay (NCI).
This is part of a sample that, as a whole, favours compounds with a hit. Of some 83,000 tested, about 20% had one in any assay.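 Single-dose data. Exposure time 48 hours. Values below 10 considered active.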 The source made the active and inactive calls.

Each molecule was assayed on HOP-92 NSCLC (assay: NCI-60 one-dose screen, 48 h (100 = growth as untreated, 0 = no growth, -100 = all killed)). Conditions: 10 µM unless noted.
Experimental: Growth inhibition of the HOP-92 human Non-Small Cell Lung tumor cell line is measured as a screen for anti-cancer activity. Cells are grown in 96 well plates and exposed to the test compound for 48 hours. Compounds are tested at a single concentration, which is 10^-5 M for most compounds. The reported endpoint is percent growth (GI% or GIPRCNT), where numbers from 0 - 100% represent growth inhibition, and numbers from -100% - 0 represent cell death. For example, a value of 40 represents 60% growth inhibition. A value of 0 means no net growth occurred over the course of the experiment. A value of -40 indicates 40% of cells at the beginning of the experiment died by the end of the experiment. A value of -100 means all cells are dead at the end of the experiment.
NCI-60 Human Tumor Cell Lines Screen was performed using the standard one-dose NCI protocol, which is described in more detail at https://dtp.cancer.gov/discovery_development/nci-60/default.htm.
Compounds with GIPRCNT values below 10 were considered active. Activity score was based on GIPRCNT using the following formula: […]
Score is 0 for GIPRCNT values of 100 or above, 50 for GIPRCNT values of 0, and 100 for GIPRCNT values of -100.

Question: How did the growth turn out when `COc1ccc(C(c2ccc(OC)cc2)C(Cl)(Cl)Cl)cc1` was run?
Answer: 63.9% (inactive)

Question: `CCOc1c(Cl)cc(CNC(C)C(O)c2ccccc2)cc1OC` (stereo not given) was tested. Which growth did it give?
Answer: 27% (inactive)

Question: `COc1ccc(C2SCC(=O)Nc3c2c(C)nn3-c2nc3ccc(C)cc3s2)cc1O` (stereo not given) was tested. Which growth did it give?
Answer: 28.9% (inactive)

Question: With `COc1cc(CNCCc2ccc(Cl)cc2)cc(OC)c1O` as the molecule, how does the growth read?
Answer: 60.6% (inactive)

Question: With `COP(=S)(OC)Oc1ccc(SC)c(C)c1` as the molecule, how does the growth read?
Answer: 72.6% (inactive)

Question: How did the growth turn out when `O=C(C(=O)N1CCCC1)c1cn(CCCCCn2cc(C(=O)C(=O)N3CCCC3)c3ccccc32)c2ccccc12` was run?
Answer: 37.2% (inactive)

Question: `Nc1ccc(N)c2c1Oc1ccccc1O2` was tested. Which growth did it give?
Answer: 74.8% (inactive)

Question: `CCOC(=O)C1(c2ccccc2)CCN(CC(=O)c2ccc(NC(C)=O)cc2)CC1` was tested. Which growth did it give?
Answer: 66.5% (inactive)

Question: How did the growth turn out when `CC(=O)[O][Hg][c]1ccccc1` was run?
Answer: -94.7% (active)

Question: For `OC1(c2ccc(Cl)cc2Cl)c2ccccc2C2=NCCN21` (stereo not given), which growth is on record?
Answer: -2.5% (active)

Question: Which growth does the source give for `CCC[CH2][Sn]1([CH2]CCC)[O]C(=O)c2cccc([N+](=O)[O-])c2C(=O)[O]1` here?
Answer: -91.7% (active)

Question: How did the growth turn out when `CC(C)(C)[Si](C)(C)OC1[C@@H](O[Si](C)(C)C(C)(C)C)[C@@H](CNC(=O)NC(=O)CF)O[C@H]1n1cnc2c(NC(=O)Nc3ccccc3)ncnc21` (stereo not given in full) was run?
Answer: 48.5% (inactive)

Question: Which growth does the source give for `COc1cccc2c1C(=O)c1c(O)c3c(c(O)c1C2=O)CC(O)(/C(C)=N/NC(=O)CCC(=O)N/N=C(\C)C1(O)Cc2c(O)c4c(c(O)c2C(OC2CC(N)C(O)C(C)O2)C1)C(=O)c1c(OC)cccc1C4=O)CC3OC1CC(N)C(O)C(C)O1` (stereo not given) here?
Answer: -40.3% [5 µM] (active)

Question: `Cc1ccc2oc(=O)c3c(c2c1)OC(N)=C(C#N)C3c1ccco1` (stereo not given) was tested. Which growth did it give?
Answer: 102% (inactive)

Question: `CSc1ccccc1NP1(=O)OCC(C)([N+](=O)[O-])CO1` (stereo not given) was tested. Which growth did it give?
Answer: 89.4% (inactive)

Question: `CC1([N+](=O)[O-])COP(=O)(Nc2ccc(F)cc2)OC1` (stereo not given) was tested. Which growth did it give?
Answer: 118% (inactive)

Question: `n1nc(-c2nonc2-c2nn[nH]n2)n[nH]1` was tested. Which growth did it give?
Answer: 104% (inactive)

Question: With `COc1ccc2c(c1)NC1=C(C(=O)OC1)C2c1cc(OC)c(OC)c(OC)c1` (stereo not given) as the molecule, how does the growth read?
Answer: 5.87% (active)

Question: `ClCCN(CCCl)c1ccc(/C=C\c2ccnc3ccccc23)cc1` was tested. Which growth did it give?
Answer: 46.6% (inactive)

Question: Which growth does the source give for `CC(C)(NC(=O)c1nn(CCCCCF)c2ccccc12)c1ccccc1` here?
Answer: 68.6% (inactive)

Question: How did the growth turn out when `Oc1ccc(O)c2c1C1(Cl)C(Cl)=C(Cl)C2(Cl)C1(Cl)Cl` was run?
Answer: 12% (inactive)

Question: `CC12CCC3C(CC=C4CC(O)CCC43C)C1C/C(=C\N1CCOCC1)C2=O` (stereo not given) was tested. Which growth did it give?
Answer: 91.3% (inactive)

Question: How did the growth turn out when `O=C(CCF)c1ccc(O)cc1` was run?
Answer: 100% (inactive)

Question: Which growth does the source give for `Nc1ncnc2c1c(C(=O)NO)cn2C1OC(CO)C(O)C1O` (stereo not given) here?
Answer: -37% (active)

Question: How did the growth turn out when `Clc1ccc(SSC(Cl)(Cl)Cl)cc1` was run?
Answer: 84.8% (inactive)

Question: Which growth does the source give for `NS(=O)(=O)c1nc[nH]c1[N+](=O)[O-]` here?
Answer: 68.1% (inactive)

Question: With `CCC(C)(C)O` as the molecule, how does the growth read?
Answer: 95.3% (inactive)

Question: Which growth does the source give for `COc1cc[c]([Hg][Cl])cc1` here?
Answer: 90.1% (inactive)

Question: For `O=C(CCc1ccco1)NC1CCN(CC2(c3ccc(Cl)cc3)CCC2)CC1`, which growth is on record?
Answer: -21.9% (active)

Question: `O=C(CC1(O)C(=O)Nc2ccc(F)cc21)c1ccc(C(=O)NCC2CCC3(CC2)OOC2(CCCCC2)OO3)cc1` (stereo not given) was tested. Which growth did it give?
Answer: -65.3% (active)

Question: For `Oc1ccc(Br)cc1CN1CCN(Cc2ccc(Cl)cc2)CC1`, which growth is on record?
Answer: 24.8% (inactive)

Question: `C/C(=C\C(=O)O[C@H]1[C@@H]2[C@H](C)CC[C@H]2[C@]2(C)O[C@@]1(C1CCCCC1)C[C@H]2OC(=O)CO)c1ccccc1` was tested. Which growth did it give?
Answer: 18.3% (inactive)

Question: `CC(=O)O[C@H]1CCC2C3CCC4=C/C(=N/O)CCC4(C)C3CCC21C` (stereo not given in full) was tested. Which growth did it give?
Answer: 89.8% (inactive)

Question: For `COc1cc(C2CC(=O)Nc3nc(N)[se]c32)c(OC)c2c1OCO2` (stereo not given), which growth is on record?
Answer: 105% (inactive)

Question: For `NC(Cc1ccc2c(c1)OCO2)c1ccc2c(c1)OCO2` (stereo not given), which growth is on record?
Answer: 63.1% (inactive)

Question: How did the growth turn out when `O=[N+]([O-])c1ccc2cnn(CSP(=S)(c3ccccc3)c3ccccc3)c2c1` was run?
Answer: 65.7% (inactive)

Question: For `CCC[CH2][Sn]([CH2]CCC)([CH2]CCC)[O]C(=O)c1ccc(Cl)cc1Cl`, which growth is on record?
Answer: -84.6% (active)

Question: With `Oc1ccccc1OB(Oc1ccccc1O)N(CCCl)CCCl` as the molecule, how does the growth read?
Answer: 74.5% (inactive)

Question: How did the growth turn out when `O=C(CCl)NCNC(=O)CCl` was run?
Answer: 99.5% (inactive)

Question: Which growth does the source give for `O=C1C=CC(=O)C2C1C1(Cl)C(Cl)=C(Cl)C2(Cl)C1(Cl)Cl` (stereo not given) here?
Answer: 15.7% (inactive)
